Assay results from PubChem BioAssay (NCI).
The panel holds about 79,000 compounds, 15% with a hit somewhere; the sample as a whole holds those more often. Calls of active or inactive are those of the source. No stated cut-off is given here; in the data, active means growth inhibition above about 70%; inactive means the rest.

assay: NCI Yeast Anticancer Drug Screen. Data for the bub3 strain (AID 167); details: S. cerevisiae bub3 mutant strain, at 50.0 µM, active compounds read high
Description: Growth inhibition of yeast strains with defined genetic alterations is measured as a screen for potential anti-cancer activity. Selected strains with alterations in DNA damage repair or cell cycle control were exposed to compounds and growth inhibition was measured relative to vehicle treated controls. The strain used in this assay is bub3

| SMILES | growth inhibition |
| --- | --- |
| CSc1n[n+](-c2ccccc2)cs1 | 21.7% (inactive) |
| Brc1ccc(Br)s1 | 7.5% (inactive) |
| COC(=O)C1=CON2C3CC4CC(C3)CC(C4)C12C (stereo not given) | -18.4% (inactive) |
| COc1c2cc(C(C)(C)C)cc1CSCc1cc(C(C)(C)C)cc(c1OC)CCCCC2 | -14.6% (inactive) |
| O=C(NC(=S)Nc1cccc(Cl)c1)c1ccccc1 | 46.2% (inactive) |
| CC(=O)N(C(C)=O)c1ccc2c3c(cccc13)CC2 | 8.1% (inactive) |
| COc1ccc2c(c1)OC(C)(C)c1c-2n(C)c2c(F)cccc2c1=O | 5.35% (inactive) |
| O=C(O)c1cccc([N+](=O)[O-])c1C(=O)O | -1.9% (inactive) |
| COc1ccc(N=C(N)N=C(N)N)cc1 | -2.65% (inactive) |
| CC1(C)CCC(C)(C)c2cc(C(=O)O)ccc21 | 14.4% (inactive) |
| CCC1CCC(=O)NC1=O (stereo not given) | -9.6% (inactive) |
| NC(=O)c1ccccc1O | 0.6% (inactive) |
| COc1cc(C)nc2ccc(Cc3ccc4nc(C)cc(OC)c4c3)cc12 | 7.4% (inactive) |
| O=C(O)c1c(Br)c(Br)c(Br)c(Br)c1C(=O)Nc1ccc([N+](=O)[O-])cc1 | 3.15% (inactive) |
| CC(=O)OC1C(COS(=O)(=O)c2ccc(C)cc2)OCOC(COS(=O)(=O)c2ccc(C)cc2)C1OC(C)=O (stereo not given) | -0.7% (inactive) |
| O=C(O)CC1CCCCCC1 | 32.8% (inactive) |
| CCC(C)C(N)C1=NC(C(=O)NC(CC(C)C)C(=O)NC(CCC(=O)O)C(=O)NC(C(=O)NC2CCCCNC(=O)C(CC(N)=O)NC(=O)C(CC(=O)O)NC(=O)C(Cc3cnc[nH]3)NC(=O)C(Cc3ccccc3)NC(=O)C(C(C)CC)NC(=O)C(CCCN)NC2=O)C(C)CC)CS1 (stereo not given) | -15.2% (inactive) |
| CC1COC2(CCCCC2)O1 (stereo not given) | -14.8% (inactive) |
| COc1ccc(/C=C2\CCN(C(C)=O)C2=O)cc1 | 3.25% (inactive) |
| O=C1c2ccccc2C(=O)N1c1ccc(C(F)(F)F)cc1[N+](=O)[O-] | 14.5% (inactive) |

| SMILES | growth inhibition |
| --- | --- |
| NC(=O)SCC(=O)Nc1ccc2cccc3c2c1CC3 | 74.3% (active) |
| N#CC1=C(N)NC(=O)C(C(N)=O)C1c1ccccc1Cl (stereo not given) | -11.4% (inactive) |
| CC1CCCCN1CCCO (stereo not given) | -14.6% (inactive) |
| COC(=O)/C(=C\c1ccccc1N)c1cc2c(cc1Br)OCO2 | 44.3% (inactive) |
| C#CC(C)(C)OC(=O)Nc1cccc(Cl)c1 | -20.6% (inactive) |
| N#Cc1ccc[n+]([O-])c1 | 7.65% (inactive) |
| COc1cc(C(c2ccc3c(c2)OCO3)C2SCCCS2)cc(OC)c1OC (stereo not given) | -12% (inactive) |
| CNC(=O)CN(CC(N)=O)C(=O)NC | -23% (inactive) |
| COc1cc(NC(C)CNC(C)C)c2ncccc2c1 (stereo not given) | 7% (inactive) |
| COC(=O)C1(C(C(=O)c2ccccc2)c2ccccc2)NC(=S)NC(=O)C1C#N (stereo not given) | -15.4% (inactive) |
| COC(=O)C1=C(C(=O)OC)C2CCCOC2=C(C)C1 (stereo not given) | 14.3% (inactive) |
| CCOc1ccc(N=c2ccn3ccccc3c2)cc1 | 8.75% (inactive) |
| O=C(CC12C3C4C1C1C2C3C41CC(=O)NO)NO (stereo not given) | -19.9% (inactive) |
| CSC1(C)C(=O)Nc2cc(C(F)(F)F)ccc21 (stereo not given) | 2% (inactive) |
| CC1(C)C(=O)C(C)(C)C(=O)C(C)(C)C1=O | 11.3% (inactive) |
| Cc1cc(N=C2C=C(Nc3cc(C)on3)C(=O)c3ccccc32)no1 | -14.7% (inactive) |
| Cc1ccc2c(c1)CC1(C2=O)[C@H](c2ccccc2)C2C(=O)c3ccc(C)cc3C2[C@H]1c1ccccc1 (stereo not given in full) | 14.6% (inactive) |
| Cc1cc(S(=O)(=O)Nc2n[nH]c(Nc3ccc(Cl)cc3)n2)c(S)cc1Cl | 0.35% (inactive) |
| CCCCCCCCCCCCCCCCCC1=Nc2cc(C)c(C)cc2NC(=O)C1 | -12.8% (inactive) |
| O=C(O)C1C2CCC3C(C(=O)O)C3C21 (stereo not given) | 11.7% (inactive) |
